Screening results from PubChem BioAssay.
CYP2C19 act: activators of human cytochrome P450 2C19. recombinant CYP2C19, luciferin-H EGE luminescence; active compounds read high; 0 = fully inhibited enzyme, 1 = untreated enzyme. 96,000 tested, under 10 active. P33261. AID 1025. activation factor at 5 µM;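 active = activation factor of at least 2 at 5 µM in the primary screen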;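 also: 0 = wells with 2.5 mM tranylcypromine and 1 = vehicle-only wells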
PLAP activator: activates human placental alkaline phosphatase; P05187; 96,000 compounds, 1.2% hits; activation fold at 20 µM; AID 696; purified PLAP enzyme, luminescent substrate read-out; active compounds read high; in the data active = activation fold above about 2
CYP2C9 activ: CYP2C9 (human) activation; P11712; recombinant CYP2C9, luciferin-H conversion, luminescence; active compounds read high; factor 1 = untreated enzyme, 0 = blocked; 96,000 compounds, 1.4% hits; activation factor at 5 µM;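 active = activation factor of 2 or more for CYP2C9 at a 5 µM dose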;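 also: 0 = sulfaphenazole-blocked wells and 1 = vehicle-only wells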
Target sequence (P11712 whole entry, looked up): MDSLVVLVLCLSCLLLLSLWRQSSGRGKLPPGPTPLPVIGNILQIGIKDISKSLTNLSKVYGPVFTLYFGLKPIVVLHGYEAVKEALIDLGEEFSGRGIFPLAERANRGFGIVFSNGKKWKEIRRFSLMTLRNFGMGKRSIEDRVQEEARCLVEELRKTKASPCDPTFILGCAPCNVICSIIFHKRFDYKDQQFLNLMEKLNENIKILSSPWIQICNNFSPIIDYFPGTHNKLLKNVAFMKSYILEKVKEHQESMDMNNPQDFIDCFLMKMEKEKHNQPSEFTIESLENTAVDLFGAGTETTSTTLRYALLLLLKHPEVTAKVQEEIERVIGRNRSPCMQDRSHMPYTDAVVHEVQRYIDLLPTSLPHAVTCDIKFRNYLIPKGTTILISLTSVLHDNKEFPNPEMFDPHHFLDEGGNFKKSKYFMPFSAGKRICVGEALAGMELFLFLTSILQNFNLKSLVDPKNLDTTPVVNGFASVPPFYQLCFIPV
CYP2C19 inh: blocks human cytochrome P450 2C19; 96,000 compounds, 21% hits; inhibition, % at 5 µM; CYP2C19 Supersomes, luciferin-H EGE luminescence, 30 min;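 active = CYP2C19 inhibition above a set limit at 5 µM in the primary screen, cut at about 50% in these data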;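 also: plate controls were negative control wells for no effect and 2.5 mM tranylcypromine positive control for full effect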
CYP2C9 inhib: human CYP2C9 inhibition; P11712; CYP2C9 Supersomes, luciferin-H conversion, luminescence; inhibition, % at 5 µM; 96,000 compounds, 20% hits;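 active = blocking of liver enzyme CYP2C9 beyond about 50% at 5 µM, limit read from the data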
Active calls of the source: *. An excerpt weighted towards active compounds, which were near 31% of everything screened.

SMILES	CYP2C19 act	PLAP activator	CYP2C9 activ	CYP2C19 inh	CYP2C9 inhib
Cc1ccc(NS(=O)(=O)c2cccc(C(=O)O)c2)c(C)c1	1	1	0.9	0	11
C[C@H](NC(=O)OC(C)(C)C)c1nnc(SCC(=O)c2ccc(Cl)cc2)o1	0.8	1.2	0.8	22	21
c1ccc2c3nnc4n(c-3nc2c1)CCCS4	1	0.9	1.6	-3	-64
CCN(CC)S(=O)(=O)c1cccc(C(=O)N2CC(O)CC2C(=O)OC)c1 (configuration not stated)	1	1	1	-5	2
CCC(C(=O)OCC(=O)Nc1c(C)n(C)n(-c2ccccc2)c1=O)c1ccccc1 (configuration not stated)	1	1	1	4	1
CC(=O)Nc1ccc(S(=O)(=O)NNC(=O)c2ccc(C)cc2)cc1	0.5	1	0.6	53*	41
COc1ccc(-c2nc3nc(C)cc(=O)n3[nH]2)cc1	1	1	0.9	2	7
Cn1c(NC(=O)c2cccnc2)nc2ccccc21	0.8	2*	0.8	25	16
CC12CN(S(=O)(=O)c3ccccc3)CC(C)(CN(S(=O)(=O)c3ccccc3)C1)C2	0.9	0.9	0.9	12	8
O=C(CN1C(=O)CSC1=O)Nc1ccc2c(c1)OCCO2	1.1	1	1	-6	2
CCC(=S)/C=C1\Sc2ccccc2N1CCCS(=O)(=O)O	1.2	1.1	1	-17	2
Cc1ccc(S(=O)(=O)NC2CCCC2)cc1C	0.7	1	1.6	30	-57
CCn1c(=O)c(C(=O)NCc2ccc(OC)cc2)c(O)c2ccccc21	0.6	0.9	0.3	36	68*
COc1ccccc1-n1cnnc1SCC(=O)N1CC(=O)Nc2ccccc21	0.8	1.1	0.9	19	5
CCC(C)C(=O)Nc1nc(C)c(-c2csc(Nc3ccccc3OC)n2)s1 (configuration not stated)	0.7	0.9	0.4	27	63*
Cc1nn(CC#N)c(=O)n1-c1ccc(F)cc1	1	1.1	1	2	0
Cc1ccn2c(NCc3ccc4c(c3)OCO4)c(-c3ccc(O)cc3)nc2c1	0.8	0.9	0.8	18	17
c1ccc(-n2nnnc2SCc2cn3ccccc3n2)cc1	0.6	1.2	1	40	5
CCSc1nnc(-c2cccc(S(=O)(=O)N(C)C)c2)n1-c1cc(OC)ccc1OC	0.3	1.7	0.2	70*	84*
Cc1ccc(C)c(NC2=C(Cl)C(=O)OC2OC(=O)c2ccco2)c1 (configuration not stated)	0.2	1	0.4	76*	58*
Cc1cc(Oc2ccc(C#N)cc2)nc(NCc2ccccc2)n1	0.9	0.7	0.9	11	9
CCCN(Cc1cc2ccc(C)cc2[nH]c1=O)C(=O)c1cccnc1	1	1	1.2	-5	-17
COCCCNC(=O)CN(Cc1ccc(Cl)cc1)S(C)(=O)=O	0.4	1.4	1	58*	-2
Cc1ccc2cc(CN(CC3CCCO3)S(=O)(=O)c3cccc4nsnc34)c(=O)[nH]c2c1 (configuration not stated)	0.4	1.1	0	57*	100*
Fc1cc(Br)ccc1NC(=S)NCCc1ccccc1	0.2	0.7	0.5	76*	45
SMILES	CYP2C19 act	PLAP activator	CYP2C9 activ	CYP2C19 inh	CYP2C9 inhib
Cc1ccc2c(c1)nnn2C1CCN(S(=O)(=O)c2ccc(C(=O)NC3CCCC3)cc2)CC1	0.8	1	0.5	21	50*
COc1cccc(Cn2nnc(C(=O)Nc3ccc(C)cc3)c2N)c1	0.8	0.9	2.1*	25	-108
O=C1c2ccccc2C(=O)N1Cc1nc2ccccc2o1	0.4	1	1.2	64*	-16
Nc1c(-c2ccccc2)cnn1C1CCS(=O)(=O)C1 (configuration not stated)	1	0.8	1	4	-1
CCOC(=O)c1c(-c2ccco2)csc1NC(=O)CSc1nnc(N)s1	0.8	1.3	0.4	20	57*
C(=N\n1cnnc1)/c1ccc2c(c1)OCO2	0.7	0.9	1	26	-1
COc1ccc(-c2cc(C(=O)OCC(=O)Nc3cc(C)on3)c3ccccc3n2)cc1OC	0.5	0.9	0.5	53*	46
CCOCCc1nnc(NC(=O)CSc2ccccc2)s1	0.8	0.9	0.9	19	15
N=C1/C(=C/c2cccs2)C(=O)N=C2SN=C(SCc3ccccc3)N12	0.9	1.1	0.1	11	93*
